Our source for the outcome and AC50 values is PubChem BioAssay (EPA / NIEHS).

The source made the active and inactive calls. How the source made its calls: active means hit-call score of the fitted dose curve at least 0.9, where 1 is the maximum; inactive means score below 0.9.

The term AC50 denotes the concentration at which the activity in the assay is half-maximal.

Chain of Transcription factor E2F1 (Homo sapiens) (Q01094 whole entry, looked up): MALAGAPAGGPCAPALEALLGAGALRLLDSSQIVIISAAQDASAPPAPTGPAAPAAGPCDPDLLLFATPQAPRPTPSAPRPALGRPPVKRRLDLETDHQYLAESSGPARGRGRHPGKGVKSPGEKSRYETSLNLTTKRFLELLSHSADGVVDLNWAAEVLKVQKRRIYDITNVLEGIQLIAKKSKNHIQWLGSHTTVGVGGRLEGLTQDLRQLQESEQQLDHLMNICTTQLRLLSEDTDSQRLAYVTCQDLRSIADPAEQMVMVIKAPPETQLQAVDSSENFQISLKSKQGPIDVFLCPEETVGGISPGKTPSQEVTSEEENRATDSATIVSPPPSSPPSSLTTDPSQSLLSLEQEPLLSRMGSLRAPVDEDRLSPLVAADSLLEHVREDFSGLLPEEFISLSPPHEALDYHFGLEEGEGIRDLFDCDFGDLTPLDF

System in the first experiment: not listed separately
The experiment is described as follows: ATG_BRE_CIS: Attagene CIS-FACTORIAL HepG2 Assay for human Bone Morphogenetic Protein (BMP) Response Element (BRE) (AID 2282933). Particulars: HepG2 BMP response element reporter, Attagene transcription factor profiling; actives raise or lower the signal. Put shortly:
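A HepG2 multiplex reporter system measured inducible reporter mRNA 24 h post-dosing. Detection: RT-PCR, 6-FAM primer extension, HpaI digestion, capillary electrophoresis. Activity fitted bidirectionally relative to DMSO.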
For `Cc1cc(Cc2ccc(N)c(C)c2)ccc1N`, the call was inactive.

Take `O=C1OC(c2ccc(O)cc2)(c2ccc(O)cc2)c2ccccc21`: the result was inactive.

As to `CC(C)(C)c1ccccc1`, the result was inactive.

As for `CCCCCCCCCCCCCCCCO`, the result was inactive.

Consider `COC(=O)CCC(=O)OC`, for which the call was inactive.

For `CC(=O)CC(c1ccccc1)c1c(O)c2ccccc2oc1=O` (stereo unspecified), the outcome was inactive.

In the case of `CC(C)c1cccc(C(C)C)c1`, the compound was called inactive.

On to `CC(C)(O)c1ccc(CNC(=O)c2cccnc2Oc2ccc(F)cc2)cc1`, for which the compound was called inactive.

Turning to `NCCOCCOCCN`, the call was inactive.

As to `C/C=C/c1ccc(OC)cc1`, the outcome was inactive.

`Oc1ccccc1O`: the call was inactive.

For `CCc1cc(C2=C(C(=O)O)N(c3ccccc3C(F)(F)F)S(=O)(=O)c3ccccc32)cc2c1OCO2`, the result was inactive.

For the compound `CCCCCCCC(=O)OC`, the outcome was inactive.

As for `O=C(NS(=O)(=O)/C=C/c1cccs1)c1ccc(F)cc1Br`, the compound was classed as inactive.

In the case of `CCCCC(CC)COC(=O)CCCCCCCC(=O)OCC(CC)CCCC` (stereo unspecified), the compound was classed as inactive.

For `S=c1[nH]c2ccccc2s1`, the concentration at half-maximal activity (AC50) was 7.98 µM (active).

Consider `CC(C)c1cccc(C(C)C)c1NC(=O)NS(=O)(=O)c1cc(C(C)(C)O)co1`, for which the compound was called inactive.

`O=C(O)c1cccnc1`: the compound was classed as inactive.

Turning to `NC(=Nc1ccccc1)Nc1ccccc1`, the compound was called inactive.

Take `CC(=O)[C@@]1(O)CC[C@H]2[C@@H]3CCC4=CC(=O)CC[C@]4(C)[C@H]3CC[C@@]21C`: the result was inactive.

As for `Oc1ccc(O)cc1`, the concentration at half-maximal activity (AC50) is 200 µM (active).

Consider `O=Cc1ccccc1C=O`, for which the call was inactive.

Consider `COC(=O)CCCC(=O)OC`, for which the call was inactive.

For `O=C(O)CN(CC(=O)O)CC(=O)O`, the outcome was inactive.

`C=CCc1ccc(OC)c(OC)c1`: the result was inactive.

Consider `O=[Si]=O`, for which the outcome was inactive.

Consider `Cc1cn([C@H]2C=C[C@@H](CO)O2)c(=O)[nH]c1=O`, for which the call was inactive.

Regarding `CCCCc1nc2cccnc2n1Cc1ccc(-c2ccccc2-c2nnn[nH]2)cc1`, the compound was classed as inactive.

With `O=C1O[C@H]([C@H](O)CO)C(O)=C1O`, the call was inactive.

The target in another experiment is Transcription factor E2F1 (Homo sapiens) (UniProt Q01094). The experiment is described as follows: ATG_E2F_CIS: Attagene CIS-FACTORIAL HepG2 Assay for human E2F Transcription Factor 1 (AID 2282935). As to conditions: HepG2 Attagene cis-reporter, E2F reporter RNA transcripts; actives raise or lower the signal. Put shortly:
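Fluorescent RT-PCR products, digested with HpaI for 2 h at 37 C, are separated by capillary electrophoresis. Source RNA comes from transfected HepG2 cultures treated for 24 h.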
With `Cc1cc(Cc2ccc(N)c(C)c2)ccc1N`, the result was inactive.

Regarding `O=C1OC(c2ccc(O)cc2)(c2ccc(O)cc2)c2ccccc21`, the outcome was inactive.

With `CC(C)(C)c1ccccc1`, the compound was classed as inactive.

With `CCCCCCCCCCCCCCCCO`, the outcome was inactive.

With `COC(=O)CCC(=O)OC`, the outcome was inactive.

Regarding `CC(=O)CC(c1ccccc1)c1c(O)c2ccccc2oc1=O` (stereo unspecified), the call was inactive.

Turning to `CC(C)c1cccc(C(C)C)c1`, the result was inactive.

As to `CC(C)(O)c1ccc(CNC(=O)c2cccnc2Oc2ccc(F)cc2)cc1`, the outcome was inactive.

Regarding `NCCOCCOCCN`, the call was inactive.

In the case of `C/C=C/c1ccc(OC)cc1`, the result was inactive.

Take `Oc1ccccc1O`: the outcome was inactive.

As to `CCc1cc(C2=C(C(=O)O)N(c3ccccc3C(F)(F)F)S(=O)(=O)c3ccccc32)cc2c1OCO2`, the result was inactive.

As for `CCCCCCCC(=O)OC`, the outcome was inactive.

`O=C(NS(=O)(=O)/C=C/c1cccs1)c1ccc(F)cc1Br`: the call was inactive.

Regarding `CCCCC(CC)COC(=O)CCCCCCCC(=O)OCC(CC)CCCC` (stereo unspecified), the compound was classed as inactive.

Turning to `S=c1[nH]c2ccccc2s1`, the compound was classed as inactive.

Turning to `CC(C)c1cccc(C(C)C)c1NC(=O)NS(=O)(=O)c1cc(C(C)(C)O)co1`, the compound was classed as inactive.

Turning to `O=C(O)c1cccnc1`, the compound was classed as inactive.

As for `NC(=Nc1ccccc1)Nc1ccccc1`, the outcome was inactive.

With `CC(=O)[C@@]1(O)CC[C@H]2[C@@H]3CCC4=CC(=O)CC[C@]4(C)[C@H]3CC[C@@]21C`, the compound was called inactive.

In the case of `Oc1ccc(O)cc1`, the compound was called inactive.

In the case of `O=Cc1ccccc1C=O`, the compound was called inactive.

`COC(=O)CCCC(=O)OC`: the compound was classed as inactive.

In the case of `O=C(O)CN(CC(=O)O)CC(=O)O`, the result was inactive.

For the compound `C=CCc1ccc(OC)c(OC)c1`, the result was inactive.

As for `O=[Si]=O`, the result was inactive.

Regarding `Cc1cn([C@H]2C=C[C@@H](CO)O2)c(=O)[nH]c1=O`, the compound was called inactive.

For `CCCCc1nc2cccnc2n1Cc1ccc(-c2ccccc2-c2nnn[nH]2)cc1`, the compound was classed as inactive.

Take `O=C1O[C@H]([C@H](O)CO)C(O)=C1O`: the call was inactive.

System in the next experiment: not listed separately
The experiment is described as follows: ATG_E_Box_CIS: Attagene CIS-FACTORIAL HepG2 Assay for human Enhancer Box (E-box) (AID 2282936). As to conditions: HepG2 E-box cis-reporter transcription, actives raise or lower the signal. A digest of the protocol: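 Fluorescent reporter fragments separated by capillary electrophoresis gave the signal; mRNA came from HepG2 cells transfected with cis-element reporters and treated 24 h. Curves fitted bidirectionally relative to DMSO controls.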
`Cc1cc(Cc2ccc(N)c(C)c2)ccc1N`: the result was inactive.

In the case of `CC(C)(C)c1ccccc1`, the result was inactive.

As for `CCCCCCCCCCCCCCCCO`, the outcome was inactive.

For `COC(=O)CCC(=O)OC`, the outcome was inactive.

As to `CC(=O)CC(c1ccccc1)c1c(O)c2ccccc2oc1=O` (stereo unspecified), the result was inactive.

For the compound `CC(C)c1cccc(C(C)C)c1`, the outcome was inactive.

As to `CC(C)(O)c1ccc(CNC(=O)c2cccnc2Oc2ccc(F)cc2)cc1`, the outcome was inactive.

Turning to `NCCOCCOCCN`, the result was inactive.

For the compound `C/C=C/c1ccc(OC)cc1`, the result was inactive.

Take `Oc1ccccc1O`: the outcome was inactive.

With `CCCCCCCC(=O)OC`, the outcome was inactive.

As for `O=C(NS(=O)(=O)/C=C/c1cccs1)c1ccc(F)cc1Br`, the outcome was inactive.

For `CC(C)c1cccc(C(C)C)c1NC(=O)NS(=O)(=O)c1cc(C(C)(C)O)co1`, the outcome was inactive.

For the compound `O=C(O)c1cccnc1`, the outcome was inactive.

Take `NC(=Nc1ccccc1)Nc1ccccc1`: the result was inactive.

Consider `Oc1ccc(O)cc1`, for which the result was inactive.

With `O=Cc1ccccc1C=O`, the outcome was inactive.

As for `COC(=O)CCCC(=O)OC`, the result was inactive.

As for `O=C(O)CN(CC(=O)O)CC(=O)O`, the result was inactive.

On to `C=CCc1ccc(OC)c(OC)c1`, for which the outcome was inactive.

As for `Cc1cn([C@H]2C=C[C@@H](CO)O2)c(=O)[nH]c1=O`, the outcome was inactive.

In the case of `CCCCc1nc2cccnc2n1Cc1ccc(-c2ccccc2-c2nnn[nH]2)cc1`, the outcome was inactive.

As to `O=C1O[C@H]([C@H](O)CO)C(O)=C1O`, the outcome was inactive.
